Assay results: PubChem BioAssay (NCI)
About 79,000 compounds went through this panel and 15% of them were active in at least one assay; those are over-represented in the sample as a whole. A number with no mark means an inactive call. Active and inactive are the calls of the source. Rule as the data show it: active = growth inhibition above about 70%; inactive = the rest.

Columns and labels:
[1] = NCI Yeast Anticancer Drug Screen. Data for the rad50 strain (AID 155);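 also: 0% = growth of vehicle-only cultures of the same strain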; conditions: S. cerevisiae rad50 strain growth inhibition; at 50.0 µM; active compounds read high
Outline: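 Yeast carrying a defined DNA repair defect were exposed to test compounds, and growth was compared with vehicle-treated controls to give percent inhibition.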

[2] = NCI Yeast Anticancer Drug Screen. Data for the mec2-1 strain (AID 157); conditions: S. cerevisiae mec2-1 strain, at 50.0 µM, active compounds read high
Outline: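 Compounds were applied to mec2-1 yeast cells. Their growth was then compared with that of vehicle-treated cultures to give growth inhibition.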

[3] = NCI Yeast Anticancer Drug Screen. Data for the sgs1 mgt1 strain (AID 161);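 also: 0% = growth of cultures given vehicle only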; conditions: S. cerevisiae sgs1 mgt1 strain, at 50.0 µM, active compounds read high
Outline: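 Percent growth inhibition was derived by comparing compound-exposed mutant yeast with vehicle-exposed cultures. The strain carries alterations in DNA damage repair.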

[4] = NCI Yeast Anticancer Drug Screen. Data for the cln2 rad14 strain (AID 165);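 also: 0% = growth equal to vehicle treated cultures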; conditions: S. cerevisiae cln2 rad14 strain, at 50.0 µM, active compounds read high
Outline: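 Strain: cln2 rad14 yeast, altered in cell cycle control and DNA damage repair. Read-out: growth inhibition vs vehicle.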

[5] = NCI Yeast Anticancer Drug Screen. Data for the bub3 strain (AID 167); conditions: S. cerevisiae bub3 mutant strain, at 50.0 µM, active compounds read high
Outline: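 Compounds were applied to a genetically altered yeast strain carrying a cell-cycle control defect. Growth inhibition was scored against vehicle-treated controls.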

[6] = NCI Yeast Anticancer Drug Screen. Data for the mlh1 rad18 strain (AID 175); conditions: S. cerevisiae mlh1 rad18 strain growth inhibition; at 50.0 µM; active compounds read high
Outline: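 A repair-deficient yeast strain is exposed to test compound, and growth is scored relative to vehicle-treated controls.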

Compound | growth inhibition [1] [%] | growth inhibition [2] [%] | growth inhibition [3] [%] | growth inhibition [4] [%] | growth inhibition [5] [%] | growth inhibition [6]
CNc1ccc(/C=C/c2ccnc3ccccc23)cc1 | 31.2 | 46.2 | 68.3 | 27.6 | 42.1 | 49.8%
O=S(=O)(Cl)c1c(F)c(F)c(F)c(F)c1F | -31.3 | -41.1 | -19.9 | 24.1 | -0.25 | -21.4%
O=C1CCC2(CC1)SCCCS2 | -0.6 | -21.5 | -16.1 | 20.9 | -7.3 | -17.1%
COc1cccc(-c2cc(=O)c3cc(N4CCCC4)ccc3[nH]2)c1 | -26.3 | -15.2 | -19.9 | 8.6 | -21.6 | -19.1%
COC1=CC(=O)C(Cc2ccc3c(c2)OCO3)=CC1=O | 13.2 | 24.6 | 15.7 | -9.45 | 3.1 | 34.5%
CC(C)=CC(=O)C/C(=N\NC(N)=S)C(=O)Nc1ccc(Cl)cc1 | -7.4 | -27.5 | 5.55 | 9.45 | 5.1 | -1.3%
CC1C2CCC3(CCC4C5(C)CCCC4(CN(CCO)C5)C3C2)C1O (configuration not stated) | 2.1 | -24.4 | 5.3 | 13.8 | -2.4 | -8.4%
CC1C[C@]2(C)C(=O)N(c3ccccc3)C(=N)[C@@H]2N(C)c2ccccc21 (some centres not stated) | -14.2 | 6.7 | -3.55 | -4.15 | 25.9 | -15.8%
COC(=O)c1ccc(/C=C/c2cc(O)ccc2O)cc1 | 16.5 | 25.8 | 56.6 | 44.5 | 52.5 | 75% (active)
N#CCCCNc1ccccc1 | -19.1 | -15 | -28.4 | -4.9 | -8.6 | -20.6%
CCC(C(=O)c1cccs1)C(O)(C(F)(F)F)C(F)(F)F (configuration not stated) | -13.8 | 4.6 | -28.4 | -83.2 | -31.4 | 22.9%
CC1COCOC1c1ccc2c(c1)OCO2 (configuration not stated) | 17.6 | 4 | 6 | 9.45 | -9.45 | -15.8%
Nc1nc(N)c(N=Nc2cc(Cl)c([N+](=O)[O-])cc2Cl)c(=O)[nH]1 | 13.2 | -3.75 | -10.9 | -7.15 | -1.35 | -11.1%
CC(=O)N(c1ccccc1)c1ccccc1 | 12.8 | 13.2 | 2.6 | 6.05 | -0.2 | 4.1%
CN=C1c2ccccc2C(=O)c2c1c(O)n(C)c2O | 3.05 | -8.45 | 0.9 | 1.4 | -2.75 | -1%
O=C(Oc1ccc(OC(=O)c2ccc([N+](=O)[O-])cc2)cc1)c1ccccc1 | 9.85 | -2.25 | -1.4 | 26.4 | -3.05 | 5.25%
COc1ccc(NC(=O)Nc2ccc(Cl)cc2C)cc1 | -13.4 | -2.8 | -11.6 | -12.2 | -12.5 | -15.2%
Cc1cccc(C(=O)OC2CCCCC2)c1 | 1.85 | 1.2 | -3.1 | -30.4 | 23.9 | 0.5%
Nc1ncnc(N)c1NC(=O)c1cccc(C(=O)c2ccccc2)c1 | 2.85 | 16.1 | -10.7 | -3.5 | 0.85 | 0.85%
O=C(O)/C(Cc1ccc([N+](=O)[O-])cc1)=N\O | -4.2 | 6.85 | -25.4 | -16.6 | 17.4 | -2.8%
O=C(C[n+]1ccc2ccccc2c1)c1ccc(Br)cc1 | -17.1 | 12.3 | 1.8 | -0.65 | -11.9 | 28.9%

Compound | growth inhibition [1] [%] | growth inhibition [2] [%] | growth inhibition [3] [%] | growth inhibition [4] [%] | growth inhibition [5] [%] | growth inhibition [6]
Cc1ncc(COP(=O)(O)O)c(C)c1O | -15.7 | -10.1 | -33.5 | -33.6 | -31.3 | -13.6%
CCCCCCCCCCCCCCCCCC(=O)CCCCCCCCCCCCCCCCC | -17.3 | -21.7 | -6.65 | 13.8 | -6.2 | -16.7%
O=S(=O)(c1ccc(Cl)cc1)c1ccccc1C1=NCCN1 | -37.8 | -44.9 | -5.7 | 6.3 | -43.8 | -23.8%
CC1OC(OC2C(OC3C[C@@]4(C)C(C[C@H](O)[C@H]5[C@H](C6(C)CCC(C(C)(C)O)O6)CCC54C)[C@]4(C)CC[C@@H](O)C(C)(C)C34)OC(CO)C(O)C2O)C(O)C(O)C1O (some centres not stated) (tested in a mixture with another compound) | -7.6 | -20.1 | -3.45 | -26.7 | -8.5 | -72.5%
CC(C)CCC(C)(C)O | 45.9 | 1.8 | 16.1 | -20.7 | 9.95 | 34.2%
O=C1OC2(c3ccc(O)cc3Oc3cc(O)ccc32)C2C3CCC(O3)C12 (configuration not stated) | 52.2 | 38.2 | 42.2 | 27 | 37.2 | 40.4%
Cc1cccc([Si](c2ccccc2)(c2ccccc2)c2ccccc2)c1 | -3.7 | -6.35 | -9.2 | -0.75 | -21.6 | 8.8%
CC[C@]1(O)C(=O)OCc2c1cc1n(c2=O)Cc2cc3c(N)cccc3nc2-1 | 16.1 | 14 | 9.75 | -0.25 | 14.2 | 45%
CC(=O)N(C(C)=O)c1cc2c3ccccc3ccc2c2ccccc12 | 22.4 | -6.3 | 31.1 | 15.1 | 32.8 | 29.4%
Cn1c(=O)c2conc2n(-c2ccc(Cl)cc2)c1=O | 11.2 | -0.1 | -12.2 | -19.9 | 2.55 | -3.25%
CN(C)N=Nc1ccc(C(=O)NC(Cc2ccccc2)C(=O)O)cc1 (configuration not stated) | 1.45 | -4.1 | 3.2 | 0.55 | 3.3 | 6.45%
Nc1ncnc2c1nnn2C1C=CC(CP(=O)(O)O)C1 (configuration not stated) | 2.65 | 8.25 | 12.9 | 13.2 | -4.5 | 27.7%
COc1nc(Cl)cc2nc(Cl)cn12 | 3.4 | 9.35 | -3.65 | 9.55 | -11.8 | 2.55%
COc1cc(CCl)cc(OC)c1OC | -13.7 | -12 | -7.7 | -21.9 | -7.65 | -11.8%
Cc1ccccc1Nc1n[nH]c(=O)n1-c1ccccc1C | 4.05 | 6.65 | 1.75 | -12.5 | 1.15 | 2.9%
Nc1nc2c(ncn2C2OC(COC(=O)c3ccccc3)C(OC(=O)c3ccccc3)C2OC(=O)c2ccccc2)c(=O)[nH]1 (configuration not stated) | -25.9 | -12.8 | -0.6 | 11.5 | 0.9 | -7.65%
O=C1CC(=O)N(c2ccccc2)N1 | 35.2 | 7.45 | 45 | 19.9 | 35.1 | 16.9%
CCSCC(N)C(=O)O (configuration not stated) | -16.1 | 2.5 | 7.45 | -7.25 | 3.35 | -9%
CCOC(=O)CC(C(=O)OCC)C(=O)OCC | -7.4 | -11.4 | -8.1 | -6.35 | 5.45 | -4.1%
COc1ccc(-n2cc[n+](C)c2/C=N\O)cc1 | -3.1 | 0.95 | 3.2 | -43.3 | -31.8 | -13.6%
NC(=S)NNC(=S)NC(=O)c1ccco1 | -39.8 | 5.55 | 5.05 | 14.3 | 22.1 | -18.7%
